Pf growth 48h – Primary qHTS for delayed death inhibitors of the malarial parasite plastid, 48 hour incubation | 5.9% of 310,000 active | Potency, µM (titrated, usually from 28.7 µM), for the others: top-dose activity change, negative = inhibition, most hits filed as inhibitors | P. falciparum luciferase growth in erythrocytes, 48 h; note: % is set by controls: 0 for no effect and ±100 for the full control effect
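Luminescence readout; reporter = integrated firefly luciferase in P. falciparum. RBC culture at 2% hematocrit, 0.1% parasitemia final, 37 C/5% CO2; decreased signal taken as growth inhibition.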
Sm TGR inh – qHTS Assay for the Inhibitors of Schistosoma Mansoni Peroxiredoxins; Potency, µM (titrated, usually from 114 µM), without a hit: at the highest dose activity change, negative = inhibition, most hits filed as inhibitors; 3% of 360,000 active; purified TGR, DTNB reduction, TNB absorbance 405 nm; note: % is set by controls: 0 for no effect and ±100 for the full control effect; nearly all actives have a fitted effect of over 60% in size
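TGR 20 nM + NADPH 100 uM (dispensed conc.), cpd preinc 15 min RT; start with NADPH (500 uM addition) then DTNB (15 mM addition). Kinetic TNB absorbance, 405 nm filter. Four-parameter Hill fit across titration.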
SARS PLpro yeast – qHTS of Yeast-based Assay for SARS-CoV PLP. Potency, µM (highest dose often 32.9 µM), for inactives: at the highest dose activity, positive = growth rescue, usual class: activators. 0.19% of 330,000 active. S. cerevisiae expressing SARS-CoV PLpro, growth rescue; calls by dose curve; note: 0% is about no effect; nearly all actives have a fitted effect of over 55% in size
Pf growth 96h – Primary qHTS for delayed death inhibitors of the malarial parasite plastid, 96 hour incubation | AID 504834, 2011 | 6.9% of 320,000 active | Potency, µM (top dose mostly 28.7 µM), without a hit: at the top dose activity change, negative = inhibition, usual class: inhibitors | P. falciparum luciferase reporter growth, 96 h; note: % is set by controls: 0 for no effect and ±100 for the full control effect
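Delayed-death screen, second-generation endpoint: infected erythrocytes, 2% hematocrit, 0.05% parasitemia final; 96 hours at 37 C, 5% CO2; luciferase detection reagent; luminescence decrease equals reduced growth.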
* = called active by the depositor; i = inactive; ? = inconclusive; . = not tested or not shown; [ ] = dose if it differs, or a comment. The list is not random: actives were taken first. Their share in the collection is about 12%. Unless noted, calls come from the whole dose curve; as a rule, active = well fitted curve in the direction sought with a large enough effect; inconclusive = small, poorly fitted or top-dose-only effect, or another doubt; inactive = no such curve, though single readings can be large; an effect the other way counts as inactive or inconclusive. Potency is the fitted concentration of half-maximal effect.

SMILES	Pf growth 48h	Sm TGR inh	SARS PLpro yeast	Pf growth 96h
O=C(NCc1ccco1)C1CCCN(S(=O)(=O)c2ccc(-n3cnnn3)cc2)C1 (stereo not drawn)	-16%	20µM*	1%	?
CC(=O)CCc1c[nH]c2c(C(=O)O)cccc12	22%	7%	-2%	12µM*
Cc1cc(C)cc(NC(=O)CSc2nnc(CNC(=O)c3cccs3)o2)c1	10%	1%	3%	70%
COc1cc(OC)cc(-c2nnc(SCC(=O)N3CCCCC3)o2)c1	-17%	3%	-3%	8%
O=C(OCC(=O)C12CC3CC(CC(C3)C1)C2)c1ccc(O)cc1O	3%	3%	-2%	33%
Fc1ccc(NC(=S)Nc2nccs2)cc1	13µM*	?	-8%	0.29µM*
CCc1sc(C(=O)NC(C)C2CCCO2)cc1Br (stereo not drawn)	0%	4%	-3%	?
O=C(c1ccco1)N(Cc1ccc2c(c1)OCO2)Cc1cc2cc3c(cc2[nH]c1=O)OCO3	45%	-16%	-1%	12µM*
CCOc1ccc(C(=O)N2CCn3c2nc2ccccc23)cc1	11%	45µM*	1%	-20%
O=C(Nc1ccc(Cl)c(Cl)c1)Nc1ccccc1O	138%	-32%	-30%	69%
CN(C(=O)COc1ccc(Cl)cc1Cl)c1nnc(C23CC4CC(CC(C4)C2)C3)s1	?	-10%	0%	13µM*
N#CCCCn1c(-c2ccccc2)noc1=O	7%	0%	-1%	3.7µM*
COc1cc(C2NC(=O)NC(C)=C2C(=O)OC2CCCC(C)C2)ccc1O (stereo not drawn)	10µM*	-11%	-2%	.
CCC1=NN(C(=O)c2ccc(Cl)cc2)C(O)(c2ccccc2)C1 (stereo not drawn)	?	8%	1%	3.3µM*
CC(C)CC(N=Cc1c(O)c2ccccc2oc1=O)C(=O)O (stereo not drawn)	8%	5%	-3%	21%
CCOc1ccc(S(=O)(=O)N2CC(=O)Nc3ccccc32)cc1	14%	12%	1%	-1%
Cc1ccc2ccc3cc(C(=O)Nc4ccc(C)c(F)c4)nc3c2[nH]1	.	-3%	.	.
CC1Cc2ccccc2N1C(=S)NC(=O)C1(C)CC1(Cl)Cl (stereo not drawn)	0%	56%	20%	7%
N#Cc1nc(COc2cccc(Cl)c2)oc1NCCN1CCOCC1	-5%	35µM*	0%	20%
O=c1c2oc3ccccc3c2[nH]c(=S)n1-c1ccc(F)cc1	5%	1%	4%	8.3µM*
COc1cc(C2NC(=O)NC(C)=C2C(=O)OC2CCCCC2)cc(Br)c1O (stereo not drawn)	.	-17%	2%	13µM*
COc1ccc(NC(=O)c2cc(C3CC3)nc3c2cnn3C(C)C)cc1OC	?	-2%	-3%	15µM*
CNCC/C=C1/c2ccccc2CSc2ccccc21	?	-11%	-7%	?
Cc1cc(C)c2oc(-c3ccc(C)c(NC(=S)NC(=O)/C=C/c4ccco4)c3)nc2c1	?	?	?	77%
COc1ccc2nc(N3C(=O)C(O)=C(C(=O)c4ccco4)C3c3ccc(C)o3)sc2c1 (stereo not drawn)	33%	32µM*	-6%	-15%
SMILES	Pf growth 48h	Sm TGR inh	SARS PLpro yeast	Pf growth 96h
COc1ccccc1OCCNC(=O)CNC(=O)c1ccc(C(C)(C)C)cc1	?	-7%	-18%	?
Cc1ccccc1NC(=O)c1cc2ccccc2o1	179%	-17%	0%	10µM*
COc1ccc(-c2csc(N(CCCN(C)C)C(=O)c3ccc(Br)cc3)n2)cc1	?	-11%	-6%	?
Cc1ccccc1OCCOC(=O)c1c(-c2ccccc2)noc1C	12µM*	-4%	-5%	?
O=C(CSc1nnc(-c2ccccc2)n1Cc1ccco1)Nc1ccc2c(c1)OCCO2	?	35µM*	2%	?
O=C(Nc1cccc(-n2cnnn2)c1)c1ccoc1COc1ccc(Cl)cc1	?	-4%	-1%	?
COC(=O)/C(C#N)=C/c1c(N2CCN(c3ccccc3)CC2)nc2c(C)cccn2c1=O	9.3µM*	-6%	-1%	?
COc1ccc(OC)c(CN2CCN(C(=O)COc3cccc(C)c3)CC2)c1	-11%	-1%	5%	-27%
O=C(Nc1ccc([N+](=O)[O-])cc1)Nc1ccc(OC(F)F)c(Cl)c1	1.9µM*	-5%	-123%	-15%
Cc1cc(O)c2c(c1)C(=O)c1cccc(O)c1C2=O	37%	1%	7%	40%
CC(C)(C)OC(=O)N1CCC(c2c(C(=O)N3CCN(c4ccccc4F)CC3)cnn2C(C)(C)C)CC1	.	1%	.	.
O=C(Nc1ccccc1)Nc1nnc(Cc2ccccc2F)s1	0%	?	-6%	?
CCCC(=O)Nc1nnc(S(=O)(=O)N(CC)c2ccccc2)s1	9%	2%	0%	0%
O=[N+]([O-])c1ccc(O)c(/C=N/NC2=NS(=O)(=O)c3ccccc32)c1	2.6µM*	0%	?	5%[5.75 µM]
COc1ccc(C)cc1NC(=O)CSc1nc2ccccc2nc1N1CCCCC1	4.1µM*	-11%	-5%	20%
Clc1cccc(-c2ccc(C=Nc3ccc(N4CCOCC4)cc3)o2)c1	4%	-10%	-23%	10µM*
N=C1c2ccccc2CN1c1ccc(F)c([N+](=O)[O-])c1	12µM*	-22%	0%	?
CCOC(=O)N1CCN(C(=O)CCn2c(=S)[nH]c3ccsc3c2=O)CC1	19%	6%	-1%	9.3µM*
Cc1cc(-c2nnc(SCC(=O)Nc3ccccc3F)n2N)n[nH]1	?	-6%	-1%	-13%
CCOC(=O)Cc1nc2ccccc2o1	10%	0%	0%	3.3µM*
CCOc1ccccc1CNS(=O)(=O)c1cc(-c2cc(C)no2)ccc1OC	5%	10%	?	12µM*
COc1ccccc1NC(=O)Nc1cc(NC(=O)Nc2ccccc2OC)c(C)nc1C	?	1%	0%	6.6µM*
CN(C)C(=S)SSC(=S)N(C)C	0.85µM*	-33%	-27%	0.76µM*
Cc1onc(-c2ccccc2)c1C(=O)OCCOc1ccccc1F	?	6%	-5%	-27%
CC1=NN(C(=O)c2ccccc2C)C(O)(c2ccc(Cl)cc2)C1 (stereo not drawn)	-24%	-2%	-4%	10µM*
CC1CCN(S(=O)(=O)c2ccc3ncn(CC(=O)N(C)Cc4ccccc4)c(=O)c3c2)CC1	?	16%	-2%	15µM*
CC(Cc1ccccc1)NC(=O)CCCN1C(=O)c2ccccc2C1=O (stereo not drawn)	38%	1%	1%	?
COc1ccc(NC(=O)c2cc(S(=O)(=O)NCC3COc4ccccc4O3)ccc2F)cc1 (stereo not drawn)	-17%	7%	10%	44%
O=C(NCCCn1ccnc1)c1nn2c(C(F)(F)F)cc(-c3ccc(Br)cc3)nc2c1Cl	1.5µM*	-5%	-14%	2.9µM*
Cn1nc(-c2ccccn2)nc2c(=O)n(C)c(=O)nc1-2	2.9µM*	?	-1%	2.9µM*

Assay outcomes (PubChem)
